A selection: hits, their analogues and other compounds. The true share with any hit is near 8.7%.
JMJD2A Tudor inh: inhibitors of human JMJD2A Tudor domain. AlphaScreen JMJD2A-Tudor / H3K4me3 peptide binding. Potency, µM (series often up to 114 µM), most hits filed as inhibitors. actives 4.4% (n = 390,000). AID 504339; note: nearly all actives have a fitted effect of over 50% in size
12-LOX inh: ALOX12 (human) lipoxygenase inhibition | P18054 | purified 12hLO, xylenol orange hydroperoxide absorbance | Potency, µM (top dose mostly 108 µM), actives largely listed as inhibitors | actives 1.1% (n = 580,000)
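Purified human 12hLO at 150 nM in 25 mM Hepes, 0.01% Triton X-100, pH 7.0, preincubated 15 min at room temperature with compound. Reaction started with 40 uM arachidonic acid, 30 min at room temperature. Hydroperoxide measured by Fe-xylenol orange, 573/405 nm absorbance ratio.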
Sfp PPTase inh: inhibitors of Bacillus subtilis Sfp phosphopantetheinyl transferase; Biochemical Sfp PPTase activity, qHTS; Potency, µM, most hits filed as inhibitors; actives 3.5% (n = 310,000);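 note: the enzyme is Sfp with the accession as filed and its product quenches rhodamine fluorescence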
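Compounds were incubated with enzyme (final 15 nM) for 15 min at room temperature before substrate addition started the reaction. Fluorescence at 525 nm excitation, 598 nm emission was recorded immediately and after 30 minutes.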
HP1b chromo inh: inhibitors of HP1-beta chromodomain binding to methylated histone tails. AlphaScreen HP1-beta / biotin-H3K9me3 peptide binding. AID 540317. actives 0.56% (n = 390,000). Potency, µM (series often up to 114 µM), most hits filed as inhibitors. P83916; note: nearly all actives have a fitted effect of over 70% in size
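AlphaScreen: HP1-beta (50 nM) preformed 30 min with biotin-H3(1-18)K9me3 peptide (50 nM) in PBS pH 7.4, 0.01% Tween-20. Compound added for 30 min at RT, then streptavidin donor/nickel chelate acceptor beads (10 ug/mL) for 30 min.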
G9a block: G9a (human) methyltransferase inhibition; actives 8.8% (n = 350,000); Potency, µM (series often up to 102 µM), actives largely listed as inhibitors; G9a H3K9 monomethylation, AlphaScreen, 2 h; AID 504332; Q96KQ7; note: nearly all actives have a fitted effect of over 75% in size
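Readings reflect AlphaScreen signal from monomethyl-H3K9 antibody detection. HMT at 20 nM; substrate b-H3K9 500 nM; cofactor SAM 20 uM; 2 h RT reaction; compounds tested as titrations in qHTS with 15 min preincubation.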
BAZ2B block: inhibitors of human BAZ2B bromodomain | Q9UIF8 | actives 4.4% (n = 360,000) | Potency, µM (titrated, usually from 114 µM), actives largely listed as inhibitors | AlphaScreen BAZ2B-H3K14Ac peptide displacement; note: nearly all actives have a fitted effect of over 60% in size
Target sequence (Q9UIF8 whole entry, looked up): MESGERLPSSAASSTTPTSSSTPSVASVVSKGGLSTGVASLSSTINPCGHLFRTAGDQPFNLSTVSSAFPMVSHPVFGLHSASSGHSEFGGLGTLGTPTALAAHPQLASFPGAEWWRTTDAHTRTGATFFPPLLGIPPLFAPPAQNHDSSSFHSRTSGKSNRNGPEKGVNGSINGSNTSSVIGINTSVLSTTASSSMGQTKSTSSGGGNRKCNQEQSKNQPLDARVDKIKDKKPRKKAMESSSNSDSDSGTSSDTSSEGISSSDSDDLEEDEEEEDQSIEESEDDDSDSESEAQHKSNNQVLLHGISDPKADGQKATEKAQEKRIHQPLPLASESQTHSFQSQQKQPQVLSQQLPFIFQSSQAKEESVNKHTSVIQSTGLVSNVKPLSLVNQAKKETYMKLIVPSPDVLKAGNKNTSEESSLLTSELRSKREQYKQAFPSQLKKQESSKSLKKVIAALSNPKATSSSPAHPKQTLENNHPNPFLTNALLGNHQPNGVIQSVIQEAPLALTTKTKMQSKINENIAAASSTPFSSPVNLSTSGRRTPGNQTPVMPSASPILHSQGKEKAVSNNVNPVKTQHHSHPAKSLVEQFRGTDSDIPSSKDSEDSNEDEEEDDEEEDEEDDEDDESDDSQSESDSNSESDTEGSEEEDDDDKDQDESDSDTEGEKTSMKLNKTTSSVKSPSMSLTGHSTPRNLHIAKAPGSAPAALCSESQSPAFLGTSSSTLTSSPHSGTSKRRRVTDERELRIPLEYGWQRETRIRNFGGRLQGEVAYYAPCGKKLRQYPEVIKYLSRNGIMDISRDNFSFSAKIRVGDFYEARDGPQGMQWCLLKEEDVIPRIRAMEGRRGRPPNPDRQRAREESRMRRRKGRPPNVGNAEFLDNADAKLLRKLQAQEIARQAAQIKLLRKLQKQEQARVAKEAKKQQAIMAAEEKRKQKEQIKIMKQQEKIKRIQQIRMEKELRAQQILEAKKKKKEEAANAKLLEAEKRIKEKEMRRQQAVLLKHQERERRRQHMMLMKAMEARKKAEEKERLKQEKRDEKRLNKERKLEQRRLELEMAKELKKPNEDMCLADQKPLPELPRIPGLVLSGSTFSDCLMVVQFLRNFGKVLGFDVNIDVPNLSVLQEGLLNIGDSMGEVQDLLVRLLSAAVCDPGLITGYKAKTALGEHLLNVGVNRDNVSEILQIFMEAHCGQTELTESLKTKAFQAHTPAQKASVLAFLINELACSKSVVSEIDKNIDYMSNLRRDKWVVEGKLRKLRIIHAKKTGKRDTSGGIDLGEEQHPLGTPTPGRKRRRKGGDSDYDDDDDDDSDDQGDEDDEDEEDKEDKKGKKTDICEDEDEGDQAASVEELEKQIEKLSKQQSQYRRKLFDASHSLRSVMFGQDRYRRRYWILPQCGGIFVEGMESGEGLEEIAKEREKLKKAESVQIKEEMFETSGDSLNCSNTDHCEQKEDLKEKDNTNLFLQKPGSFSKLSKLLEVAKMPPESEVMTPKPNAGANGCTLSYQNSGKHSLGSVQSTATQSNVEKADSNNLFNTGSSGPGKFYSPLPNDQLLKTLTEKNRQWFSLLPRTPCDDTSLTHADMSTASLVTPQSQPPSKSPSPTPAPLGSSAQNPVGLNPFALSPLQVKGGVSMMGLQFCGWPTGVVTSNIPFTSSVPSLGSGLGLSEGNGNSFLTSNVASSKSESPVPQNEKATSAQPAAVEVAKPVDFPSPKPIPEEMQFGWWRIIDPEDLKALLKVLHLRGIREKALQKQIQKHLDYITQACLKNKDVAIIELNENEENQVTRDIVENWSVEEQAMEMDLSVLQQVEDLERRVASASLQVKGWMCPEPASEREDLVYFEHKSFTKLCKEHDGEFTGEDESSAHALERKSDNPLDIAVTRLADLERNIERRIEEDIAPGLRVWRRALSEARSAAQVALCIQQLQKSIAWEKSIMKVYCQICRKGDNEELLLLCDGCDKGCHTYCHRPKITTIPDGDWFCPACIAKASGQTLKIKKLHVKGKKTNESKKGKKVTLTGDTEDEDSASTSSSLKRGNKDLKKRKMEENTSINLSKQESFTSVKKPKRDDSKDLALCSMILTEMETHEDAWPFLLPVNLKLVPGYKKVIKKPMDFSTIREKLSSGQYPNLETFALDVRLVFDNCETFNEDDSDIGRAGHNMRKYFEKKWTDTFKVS
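In this displacement format the biotinylated H3(5-23) peptide acetylated at Lys14 serves as ligand at 50 nM, with BAZ2B at 50 nM in PBS pH 7.4 containing 0.01% Tween-20. Donor and acceptor beads are 10 ug/mL final.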
A number is an active result; . = inactive; ? = inconclusive; / = no result given; ! = a repeat was not active; [ ] = another dose, or the depositor's remark. Calls come from the whole dose curve; as a rule, active = well fitted curve in the direction sought with a large enough effect; inconclusive = small, poorly fitted or top-dose-only effect, or another doubt; inactive = no such curve, though single readings can be large; an effect the other way counts as inactive or inconclusive.

SMILES	JMJD2A Tudor inh	12-LOX inh	Sfp PPTase inh	HP1b chromo inh	G9a block	BAZ2B block
COc1ccc(CN(CCC#N)C(=S)NC(=O)c2ccccc2)cc1	.	.	.	.	39.8µM	.
CC(C)N1CCN(C(=O)CCC2CCN(S(=O)(=O)c3ccccc3)CC2)CC1	/	.	/	/	/	/
O=C(NC(=S)Nc1ccccc1[N+](=O)[O-])c1ccco1	.	?	56µM	.	?	.
CC(C)=CC(=O)NC(c1cccs1)C(C)C (stereo not drawn)	/	.	/	/	/	/
NCCCCN	/	.	.	/	50.1µM!	/
O=C(NCc1ccco1)c1ccc(-c2ccc(Cl)cc2)o1	.	.	.	.	50.1µM	?
CC(C)=CCn1c(-c2cc(C)oc2C)cn2cc(C(=O)N(C)CC(C)C)nc2c1=O	/	.	/	/	/	/
CCc1ccc(NC(=O)Nc2cn(C)c(=O)c3ccccc23)cc1	.	.	/	.	10µM	.
Cc1ccc(NS(=O)(=O)c2cccc(Cl)c2)cc1C	.	/	/	/	/	/
CCC(=O)Nc1ccc(C2=Nn3c(nnc3C(C)C)SC2)cc1	.	?	?	.	14.1µM	.
N#CCN(CC#N)C(=O)Cc1cccs1	/	32µM	/	/	/	/
CC(=O)OCC1=C(C(=O)O)N2C(=O)C(NC(=O)c3ccc(F)cc3)C2SC1 (stereo not drawn)	.	?	.	.	.	?
COc1cccc(=O)c2c(C)n(-c3ccc(C(=O)O)cc3)c(C)c12	.	.	4.5µM	.	?	?
CN(C)c1ccc(S(=O)(=O)NCC(=O)OCC(=O)NC(=O)C2CCCCC2)cc1[N+](=O)[O-]	.	.	/	.	.[12.7 µM]	.
O=C(O)C(c1c[nH]c2cc(F)ccc12)N1CCc2ccccc2C1 (stereo not drawn)	/	.	/	/	/	/
O=C(CSCc1ccco1)N1CCc2ccccc21	.	/	.	.	70.8µM	.
Cc1cn2nc(C(=O)Nc3ccc(F)cc3)cc2c(N(C)Cc2ccccc2)n1	/	.	/	/	/	/
O=[N+]([O-])c1ccc(O)c2ncccc12	22µM	?	.	.	?	3.5µM
CN(C)c1ccc(/C=C(\NC(=O)c2ccccc2)C(=O)NCCN2CCOCC2)cc1	.	.	.	.	71µM	.
O=C(OCc1c(Cl)cccc1Cl)c1ccc(CN2CCCC2=O)cc1	/	.	/	/	/	/
O=C1/C(=C/c2ccccn2)SC(=S)N1Nc1ncc(C(F)(F)F)cc1Cl	50µM	?	/	?	/	/
COc1ccccc1NC(=O)CN1CCN(CC(=O)Nc2ccc(S(N)(=O)=O)cc2)CC1	.	.	.	.	44.7µM	.
CCCOc1ccc(NC(=O)c2ccccc2Cl)c2cccnc12	/	.	/	/	/	/
O=C(NCc1nnc2n1CCC2)Nc1ccccc1	/	.	/	/	/	/
CN1CCC(N(C)C(=O)C2CCN(C(=O)N3CC4CC(C3)[C@H]3CCCC(=O)N3C4)CC2)CC1 (stereo partly drawn)	/	.	/	/	/	/
SMILES	JMJD2A Tudor inh	12-LOX inh	Sfp PPTase inh	HP1b chromo inh	G9a block	BAZ2B block
CC(Sc1nnc(N)s1)c1ccccc1Cl (stereo not drawn)	.	.	.	.	39.8µM	.
O=S(=O)(c1ccccc1S(=O)(=O)N1CCCCC1)N1CCCCC1	.	.	.	.	.	.
CC(=O)C1=C(O)C(=O)N(Cc2ccccc2)C1c1ccccc1F (stereo not drawn)	.	.	.	.	?	.
O=C1c2ccccc2C(=O)c2c1ccc(O)c2O	50µM	2.3µM!	.	7.1µM	.[2.33 µM]	/
O=C(c1ccccc1)N1CCN(Cc2ccccc2Br)CC1	5µM	?	.	?	?	50µM
Cc1cccc(-c2nnc(SCc3nc4ccccc4[nH]3)n2Cc2ccco2)c1	.	.	.	.	50.1µM	.
CCN(CC)c1ccc(NC(=O)C2CCCN(S(=O)(=O)c3cnc[nH]3)C2)c(C)c1 (stereo not drawn)	?	.	.	.	35.5µM	.
c1cc(C2CC2)[nH]n1	/	.	/	/	/	/
COc1cccc(CNC(=O)CN(C)S(=O)(=O)c2ccc3[nH]c4c(c3c2)CCCC4)c1	?	.	/	.	13µM	.
C/C=C/c1ccc(OCC(O)CN(C)Cc2ccc(SC)cc2)c(OC)c1 (stereo not drawn)	4µM	?	.	?	71µM	50µM
COCC1CN(C(C)=O)CC12CCN(S(=O)(=O)c1ccc(F)cc1)CC2 (stereo not drawn)	/	.	/	/	/	/
O=C(Cc1ccc(S(=O)(=O)N2CCOCC2)s1)NCC(=O)Nc1ccccc1Br	.	.	/	.	.[0.501 µM]	.
O=C(O)c1c[nH]c2ccc(S(=O)(=O)N3CCN(c4ccc(F)cc4)CC3)cc2c1=O	?	.	.	.	?	?
CCCc1cc(=O)[nH]c2nnc(SCC(=O)Nc3ccc(NC(C)=O)cc3)n12	.	.	/	.	.	.
COc1cccc(N2C(=O)NC(=NC3CCCCC3)C23CCN([S+](=O)([O-])c2cccc(OC)c2)CC3)c1	/	.[6.33 µM]	/	/	/	/
COc1ccc(CN2CC3=C(C2=O)C(c2ccccc2C)NC(=O)N3)cc1 (stereo not drawn)	/	.	/	/	/	/
CCOC(=O)c1c(C)[nH]c(N=Nc2ccc(C)cc2)c1C	39.8µM	.	20µM	?	?	44.7µM
N#Cc1c(N)sc(=S)c2c1CCCC2	?	.	32µM	?	7.1µM	40µM
O=C(N/N=C1/CC2C=CCC12)c1cccs1 (stereo not drawn)	.	.	.	.	.	.
COc1ccc(Nc2nc(N)nc(COc3ccc(OC)cc3)n2)cc1	.	.	.	.	.	.
CC(C)CCNC(=O)c1cnc2n1CCN(CCCc1ccccc1)CC2	/	.	/	/	/	/
O=C(NCCOc1ccc(F)cc1)C1CCC(=O)N(CCN2CCOCC2)C1 (stereo not drawn)	.	.	.	.	45µM	.
CCC1CCc2sc(C(=O)NC(C)C)cc2C1 (stereo not drawn)	/	.	/	/	/	/
O=C(O)CSc1nnc(-c2cccs2)n1-c1ccc(Cl)cc1	17.8µM	.	.	?	?	.
Cc1ccc2nc3c(cc(C(N)=S)c(=N)n3CCCOC(C)C)c(=O)n2c1	?	?	45µM	?	22µM	.
N#CC(C#N)=C1C=C2C=C(N3CCCCC3)CCC2CC1 (stereo not drawn)	?	/	.	?	?	45µM
CC(C)(NC(=O)c1ccccc1)c1nc2ccccc2s1	79µM	?	/	?	.[2.33 µM]	.
CC(=O)NC1C(c2nc3ccccc3s2)=C(c2ccccc2)C(=O)N1c1ccc(C)cc1 (stereo not drawn)	?	.	.	?	50µM	.
Cc1ccc(/C=C/C(=O)N2CC(C)CC(C)C2)o1 (stereo not drawn)	50.1µM	?	15.8µM	?	8.91µM	.
COc1ccc(-c2ccc3c(c2)C(=O)N2C[C@@H](NS(=O)(=O)c4ccc(F)cc4)C[C@H]2C(=O)N3)c(OC)c1	/	.	/	/	/	/

Source: PubChem BioAssay
